GLD-1 RNA inh – GLD-1-TGE RNA interaction inhibition (C. elegans); AID 2280; inhibition, % at 5.96 µM; Q17339; purified GLD-1 + fluorescein TGE RNA, fluorescence polarization; 0.44% of 320,000 active;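 active = percent inhibition above a per-plate cutoff, the plate mean of test compounds plus 3 SD, cut at about 30% in these data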
EBV gp42 block – blocks Epstein-Barr virus glycoprotein 42 binding; Fluorescence polarization binding assay, mP read-out; inhibition, % (tested at 21.74 µM); 0.42% of 220,000 active; in the data active = inhibition above about 50%
MCL1-BIM inh – MCL1-BIM-BH3 interaction inhibition (human); AID 2057; Q07820; 0.68% of 320,000 active; GST-MCL1 / FITC-Bim-BH3 fluorescence polarization; inhibition, % at 10.9 µM;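 active = inhibition above the mean inhibition of all tested compounds plus 3 SD, set per campaign, cut at about 40% in these data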;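 note: higher means more loss of mP so more displacement of Bim peptide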
E coli Lon inh – inhibitors of E. coli Lon protease | purified E. coli Lon protease, fluorescence polarization | inhibition, % at 7.94 µM | AID 602123 | P0A9M0 | 0.42% of 360,000 active; in the data active = inhibition above about 13%, passing the limit was not always enough
MEX-5 binding – C. elegans MEX-5 TCR-2 RNA binding activity | MEX-5/FITC-TCR2 RNA binding, fluorescence polarization; active compounds read low | 0.38% of 300,000 active | Q9XUB2 | activity score (negative = inhibition of binding), % at 10 µM;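 active = inhibition past about -25% in most replicates, and total fluorescence under double the plate's negative control median, limit read from the data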
BCLXL inh – Bcl-xL (human) inhibition; Q07817; GST-Bcl-xL / FITC-Bim BH3 peptide fluorescence polarization; inhibition, % at 10.9 µM; 0.7% of 320,000 active; AID 2129;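 active = inhibition above the mean of all tested compounds plus 3 SD, cutoff set per campaign, cut at about 30% in these data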;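 note: inhibitors lower millipolarization by displacing the labeled peptide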
E coli Lon conf – confirmation of E. coli Lon protease inhibitors | shares compounds with E coli Lon inh | purified E. coli Lon, fluorescence polarization | inhibition, % at 7.94 µM | 31% of 1,400 active | AID 602230; in the data active = inhibition above about 16%
A number is an active result; n = inactive; x = no result given; + = active, no number. Most compounds without a hit are left out; they make up all but 1.5% or so of the library.

SMILES	GLD-1 RNA inh	EBV gp42 block	MCL1-BIM inh	E coli Lon inh	MEX-5 binding	BCLXL inh	E coli Lon conf
CCC(=NC(C)c1ccccc1)c1c(O)[nH]c(=O)[nH]c1=O (stereo not given)	n	n	n	21	n	n	n
COC(=O)C1=C(c2ccc(C(C)=O)cc2)C[C@@H]2CC[C@H]1N2C(=O)NC(C)C	n	x	n	n	x	n	x
CN(c1ccc(O)cc1)c1ccc([N+](=O)[O-])c2nonc12	x	x	x	n	x	x	x
O=[N+]([O-])c1ccc(N2CCOCC2)c2cccnc12	n	n	n	n	n	n	x
COc1cccc2c1C(=O)c1c(O)c3c(c(O)c1C2=O)CC(O)(C(C)=NO)CC3OC1CC(N)C(O)C(C)O1 (stereo not given)	x	x	x	+	x	x	+
O=[N+]([O-])c1ccc(N2CCOCC2)c2c1no[n+]2[O-]	x	x	x	29	x	x	n
CCOc1cccc(=NC2CCCCC2)c2c(C)n(C)c(C)c12	n	n	n	90	n	n	n
Cc1ccc(OCC(=O)N2CCCC(N3CCN(c4ccc(F)cc4)CC3)C2)cc1 (stereo not given)	n	x	n	n	n	n	x
Oc1cc(Cl)c(Cl)c(Cl)c1Cl	x	x	x	49	x	x	n
O=C(COc1ccc2ccc(=O)oc2c1)N1C[C@H]2C[C@@H](C1)c1cccc(=O)n1C2	n	x	n	n	n	n	x
CCC(=NCCC(c1ccccc1)c1ccccc1)c1c(O)[nH]c(=O)[nH]c1=O	n	n	n	n	n	n	x
COc1ccc(OCC(=O)N2CCCC(N3CCN(c4ccccc4C)CC3)C2)cc1 (stereo not given)	n	x	n	134	n	n	n

Screens (PubChem)
